High-throughput results (PubChem)
Hits are enriched below; roughly 10% of the tested compounds scored in any of these assays.
Luciferase inh = Photinus pyralis luciferase inhibition; Potency, µM (top dose mostly 115 µM), most hits filed as inhibitors; 2.5% of 76,000 active; P08659; purified P. pyralis luciferase, luminescence, biochemical; also: nearly all actives have a fitted effect of over 65% in size
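Purified 10nM P. pyralis luciferase with 10uM D-luciferin and 10uM ATP in 50mM Tris acetate pH 7.5, 10mM Mg acetate, 0.01% Tween-20, 0.05% BSA. qHTS titration; luminescence read by CCD imager.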
GPT2 inh = GPT2 alanine aminotransferase inhibition; Recombinant GPT2, coupled pyruvate oxidase/HRP Amplex Red fluorescence; 0.25% of 100,000 active; Q8TD30; Potency, µM (titrated, usually from 57.7 µM), for the others: at the top dose activity change, negative = inhibition, usual class: inhibitors; also: nearly all actives have a fitted effect of over 60% in size
Target sequence (Q8TD30 whole entry, looked up): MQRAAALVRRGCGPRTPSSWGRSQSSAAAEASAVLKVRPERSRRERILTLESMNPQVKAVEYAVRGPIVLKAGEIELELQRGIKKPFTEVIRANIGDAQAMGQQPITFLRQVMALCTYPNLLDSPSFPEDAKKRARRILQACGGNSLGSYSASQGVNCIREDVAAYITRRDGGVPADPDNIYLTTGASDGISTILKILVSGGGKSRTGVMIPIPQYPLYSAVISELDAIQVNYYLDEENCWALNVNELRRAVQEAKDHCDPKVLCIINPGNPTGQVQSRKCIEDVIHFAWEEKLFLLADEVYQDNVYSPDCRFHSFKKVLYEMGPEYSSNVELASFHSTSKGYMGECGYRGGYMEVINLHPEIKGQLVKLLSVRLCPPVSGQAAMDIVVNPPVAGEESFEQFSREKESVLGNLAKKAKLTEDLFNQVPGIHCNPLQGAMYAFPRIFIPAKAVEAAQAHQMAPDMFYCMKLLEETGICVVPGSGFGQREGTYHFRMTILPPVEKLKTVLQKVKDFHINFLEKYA
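Inhibition is scored from Amplex Red fluorescence generated when pyruvate oxidase and HRP act on pyruvate released by GPT2. Reactions contain 10ng/uL enzyme, 250uM a-KG and 2mM L-alanine and run 30 min at room temperature.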
NIH3T3 tox = NIH 3T3 cell cytotoxicity. NIH 3T3 viability, CellTiter-Glo ATP luminescence, 48-72 h. Potency, µM (series often up to 96.7 µM), inactives show at the top dose activity change, negative = cytotoxicity, most hits filed as inhibitors. 4.3% of 94,000 active. AID 1345082; also: nearly all actives have a fitted effect of over 55% in size
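First NIH 3T3 cells are plated at 400 cells/well; next compound is pinned in; then plates incubate 48 or 72 hr at 37 °C; finally CellTiter-Glo is added and luminescence read after 10 min.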
HEK cytotox = cytotoxic compounds in HEK 293 cells | 6.6% of 94,000 active | HEK 293 viability, ATP luminescence (CellTiter-Glo), 48-72 h | Potency, µM (highest dose often 115 µM), inactives show at the highest dose activity change, negative = cytotoxicity, usual class: inhibitors; also: nearly all actives have a fitted effect of over 60% in size
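HEK 293 seeded at 250 cells/well receive compound via pintool. After 48 or 72 hr at 37 degree Celsius, 5% CO2 and 95% humidity, CellTiter-Glo is dispensed and luminescence read following 10 min at room temperature.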
NPR1 antag = human Npr1 receptor antagonism; P16066; HEK293 hNpr1 GloSensor cGMP, ANP-stimulated luminescence; Potency, µM (top dose mostly 46.3 µM), without a hit: at the top dose activity change, negative = inhibition, hits mostly inhibitors; 1.6% of 76,000 active; AID 1347048; calls by dose curve; also: nearly all actives have a fitted effect of over 60% in size
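Compound pre-incubated 30 min at room temperature on GloSensor-loaded HEK293 cells stably carrying hNpr1 and the pGS-40F cGMP biosensor. Stimulation uses hNppA at 0.1 nM final; luminescence is taken at baseline and 20 min post-agonist.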
The depositor's hits bear a star; i = inactive; ? = inconclusive; nt = no result given; [ ] = remark or other dose. Unless noted, calls follow the shape of the dose curve; as a rule, active = well fitted curve in the direction sought with a large enough effect; inconclusive = small, poorly fitted or top-dose-only effect, or another doubt; inactive = no such curve, though single readings can be large; an effect the other way counts as inactive or inconclusive. % is scaled to controls: 0 for no effect and ±100 for the full control effect; potency is read from the fitted curve at half-maximal effect.

SMILES	Luciferase inh	GPT2 inh	NIH3T3 tox	HEK cytotox	NPR1 antag
COc1cccc(-c2ccc(C(=O)N3CCC(C(=O)N4CCCCC4)CC3)cc2)c1	nt	-3.5%	?	?	nt
COc1ccc(Nc2ccnc(N3CCC(NC(=O)c4ccccc4OC)CC3)n2)cc1	nt	i	?	50.1µM*	nt
COC1CCC12CCN(C(=O)Nc1ccccc1)CC2 (centres undefined)	?	-4.6%	-3.8%	3.8%	-0.8%
Cc1c(Cl)cccc1NC(=O)Nc1cccc(-c2nnc3n2CCCC3)c1	i	i	-0.6%	-17.7%	0.4%
O=C1CCN(S(=O)(=O)c2cccc(F)c2)CCCC(c2nc(-c3cccnc3)no2)CCN1 (centres undefined)	i	-3.7%	-5.6%	-8.8%	0.7%
O=C1CO[C@H]2CCN(Cc3cccc(OC(F)(F)F)c3)CC[C@@H]2N1Cc1ccccc1	i	i	?	50.1µM*	-1.7%
COc1ccc(-c2cc(N3CCCC(NC(=O)c4cccn4C)C3)n[nH]2)cc1 (centres undefined)	35.5µM*	-10.8%	?	?	-17.6%
Cc1ccc(C(=O)N2CCN(c3cc(-c4ccccc4)[nH]n3)CC2)cc1	i	1.4%	?	?	?
Cc1noc2c(NC3CCN(C)CC3)cc(-c3cccc(C(F)(F)F)c3)nc12	i	-17.8%[88.5 µM]	?	39.8µM*	4.5%[70.6 µM]
COc1ccc(Nc2ccnc(N3CCCC(C(=O)NCc4cccs4)C3)n2)cc1 (centres undefined)	nt	?	35.5µM*	35.5µM*	nt
COc1ccc(-n2cc(CN3CCCN(C)CC3)c(-c3cccc(F)c3)n2)cc1	i	-48.9%	44.7µM*	?	-6.1%
CC1=C[C@@H](CNC(=O)CCC(=O)O)[C@H](C(C)C)C[C@H]1Cc1nc2ccc(C)cc2[nH]1	i	i	-2.2%[174 µM]	0.2%[172 µM]	7.4%[70.6 µM]
O=C(NCc1ccc(Cl)cc1)c1c[nH]c2ncccc12	28.2µM*	2.7%[88.5 µM]	?	?	-1.8%[70.6 µM]
CC(C)N1Cc2cc(C(=O)NC3CCN(Cc4ccccc4)CC3)sc2C1	i	?	?	?	-10.9%
O=C(CC1CCCCC1)N1CCC2(CC1)NC(=O)N(c1ccc(F)cc1)N2	i	?	?	?	-6.9%
Fc1ccccc1-c1nnc([C@H]2CCN(Cc3cccc(OC(F)(F)F)c3)C2)o1	i	-2.2%[88.5 µM]	?	112µM*	-1.3%[70.6 µM]
O=C(Cc1ccc(F)cc1)N1CCC2(CC1)CC(N(Cc1ccccc1)C1CC1)CCO2 (centres undefined)	i	i	?	?	?
COc1ccc(-c2noc([C@@H]3CCCN3C(=O)c3ccc(F)c(Cl)c3)n2)cc1OC	i	4.7%	?	39.8µM*	2.9%
CN(C)CC1(O)CCCN(Cc2ccc(Oc3ccc(Cl)cc3)cc2)C1 (centres undefined)	i	0.0%	22.4µM*	?	-5.5%
CCn1cc(-c2ccc(Cl)cc2)cc1C(=O)NCC1CCCO1 (centres undefined)	?	3.5%	-14.6%	?	-2.6%
CN(C)c1cccc(C(=O)N2CCC(n3cc(-c4nc(-c5ccccc5)no4)nn3)C2)c1 (centres undefined)	31.6µM*	i	?	28.2µM*	?
CC1Oc2ccc(NC(=O)c3ccc([N+](=O)[O-])cc3)cc2CN(Cc2ccccc2F)C1=O (centres undefined)	i	i	?	31.6µM*	-13.0%
Cc1oc2ccn(Cc3ccc(F)cc3)c(=O)c2c1C(=O)NC1CCCCCC1	i	-9.0%	?	35.5µM*	-27.9%
COc1ccccc1C(=O)Nc1ccc2ncnc(N3CCCCC3)c2c1	i	-0.7%	?	39.8µM*	?
Cc1nn(-c2ccc(C(C)(C)C)cc2)c(C)c1[C@@H]1C=C[C@@H](NC(=O)c2cccs2)C1	20µM*	1.4%[88.5 µM]	?	35.5µM*	-10.4%[70.6 µM]
c1ccc2ncc(CNC[C@H]3Cn4c(-c5ccc6c(c5)OCCO6)cnc4CO3)cc2c1	?	?	?	50.1µM*	35.5µM*
